From PubChem BioAssay (NCATS)
A number with no mark means an inactive call. Inconclusive results are not listed. Where a call stands in place of a potency, no number is given. Active and inactive are the calls of the source. Unless noted, the call rests on the fitted dose curve; in most records, active means well fitted curve in the direction sought with a large enough effect; inconclusive means small, poorly fitted or top-dose-only effect, or another doubt; inactive means no such curve, though single readings can be large; an effect the other way counts as inactive or inconclusive.

What was measured:
[1] = target: T1, Tyrosine-protein phosphatase non-receptor type substrate 1 (Homo sapiens) + Leukocyte surface antigen CD47 (Homo sapiens) (UniProt P78324+Q08722); assay: CD47-SIRPalpha protein protein interaction - LANCE assay qHTS validation (AID 1347057; active means well fitted curve in the direction sought with a large enough effect in the signal ratio, with a control signal flat, not every such curve was filed as active; the % refers to the signal ratio; further: series mostly up to about 38 µM)
T1 sequence (P78324 whole entry, looked up): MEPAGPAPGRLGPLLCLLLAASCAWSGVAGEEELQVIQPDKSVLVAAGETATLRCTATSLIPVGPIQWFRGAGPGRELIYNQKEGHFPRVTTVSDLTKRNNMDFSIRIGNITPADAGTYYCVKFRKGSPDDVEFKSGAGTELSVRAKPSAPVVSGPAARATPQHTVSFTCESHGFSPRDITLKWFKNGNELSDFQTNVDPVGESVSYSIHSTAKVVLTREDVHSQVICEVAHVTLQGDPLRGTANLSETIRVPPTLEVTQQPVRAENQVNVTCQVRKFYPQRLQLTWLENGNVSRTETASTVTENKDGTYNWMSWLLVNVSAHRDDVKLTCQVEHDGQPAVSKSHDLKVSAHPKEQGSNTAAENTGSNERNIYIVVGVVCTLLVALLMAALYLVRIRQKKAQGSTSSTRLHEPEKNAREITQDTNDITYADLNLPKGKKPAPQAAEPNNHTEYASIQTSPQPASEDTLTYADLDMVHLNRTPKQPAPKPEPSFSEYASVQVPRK
T1 sequence (Q08722 whole entry, looked up): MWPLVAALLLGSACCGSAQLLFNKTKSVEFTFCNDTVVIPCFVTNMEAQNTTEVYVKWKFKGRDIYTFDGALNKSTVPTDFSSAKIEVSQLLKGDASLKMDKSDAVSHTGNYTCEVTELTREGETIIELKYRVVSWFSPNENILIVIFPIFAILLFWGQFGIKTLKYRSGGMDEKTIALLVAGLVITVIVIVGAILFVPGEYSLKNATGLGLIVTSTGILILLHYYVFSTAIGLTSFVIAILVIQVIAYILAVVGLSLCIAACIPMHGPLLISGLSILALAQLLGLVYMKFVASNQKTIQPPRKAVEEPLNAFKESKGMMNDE
Procedure, shortened: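 First, His-tagged CD47 and Eu-labelled anti-His antibody met the compound for 30 min; next, site-specifically biotinylated SIRPalpha was added for 30 min; finally streptavidin-APC was added before reading the TR-FRET ratio.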

[2] = target: T1, Tyrosine-protein phosphatase non-receptor type substrate 1 (Homo sapiens) + Leukocyte surface antigen CD47 (Homo sapiens); assay: CD47-SIRPalpha protein protein interaction - HTRF assay qHTS validation (AID 1347058; active means well fitted curve in the direction sought with a large enough effect in the signal ratio, not every such curve was filed as active; the % refers to the signal ratio;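 further: recombinant soluble extracellular CD47 with His tag and biotinylated SIRPalpha domains; series mostly up to about 38 µM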)
Procedure, shortened: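 TR-FRET read (Ch1/Ch2 ratio) of soluble extracellular CD47 and Avi-biotinylated SIRPalpha domains in PBS pH 7.4 with 0.05% IGEPAL; 7-point compound titration. Sequential 30 min room-temperature steps; non-biotinylated SIRPalpha as control inhibitor.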

[3] = target: T1, Tyrosine-protein phosphatase non-receptor type substrate 1 (Homo sapiens) + Leukocyte surface antigen CD47 (Homo sapiens); assay: CD47-SIRPalpha protein protein interaction - Alpha assay qHTS validation (AID 1347059);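 further: bead proximity luminescence from CD47 binding SIRPalpha after compound preincubation with SIRPalpha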
Procedure, shortened: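 Binding is measured by AlphaScreen proximity: Ni-NTA acceptor beads capture His-CD47, streptavidin donor beads capture biotin-SIRPalpha. Each of three additions (SIRPalpha with compound, CD47, beads) incubates 30 min at room temperature protected from light.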

[4] = target: Parathyroid hormone/parathyroid hormone-related peptide receptor (Homo sapiens) (UniProt Q03431); assay: qHTS for PTHR1 Agonists: Optimization Screen against the NCGC LOPAC library (AID 1347079);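 further: GloSensor cAMP luminescence in HEK-293 GP2 cells expressing human PTHR1 with IBMX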
Chain of Parathyroid hormone/parathyroid hormone-related peptide receptor (Homo sapiens) (Q03431 whole entry, looked up): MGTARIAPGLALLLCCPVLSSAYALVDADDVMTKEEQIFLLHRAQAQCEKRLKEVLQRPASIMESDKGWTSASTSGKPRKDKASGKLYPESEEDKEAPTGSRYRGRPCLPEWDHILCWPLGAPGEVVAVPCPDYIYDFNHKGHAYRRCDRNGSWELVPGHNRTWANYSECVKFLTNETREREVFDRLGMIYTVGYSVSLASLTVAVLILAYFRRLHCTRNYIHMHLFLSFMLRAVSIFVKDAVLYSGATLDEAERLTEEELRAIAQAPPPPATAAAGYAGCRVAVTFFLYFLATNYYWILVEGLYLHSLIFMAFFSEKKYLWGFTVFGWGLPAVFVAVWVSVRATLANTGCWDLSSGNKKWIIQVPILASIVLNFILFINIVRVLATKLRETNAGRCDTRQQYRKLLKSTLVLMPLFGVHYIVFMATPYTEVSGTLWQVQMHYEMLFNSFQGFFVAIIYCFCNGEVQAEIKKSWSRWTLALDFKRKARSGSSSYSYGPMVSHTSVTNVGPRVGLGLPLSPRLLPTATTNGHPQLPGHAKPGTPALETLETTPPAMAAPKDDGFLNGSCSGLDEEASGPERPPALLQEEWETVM
Procedure, shortened: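 Compounds were tested across a qHTS titration. PTHR1-expressing GP2 cells report cAMP rises via GloSensor luminescence after 1 hr compound exposure at 37C with IBMX present.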

[5] = qHTS of pediatric cancer cell lines to identify multiple opportunities for drug repurposing: Primary screen for TC32 cells (AID 1347089); further: nearly all actives have a fitted effect of over 60% in size; further: potency means the concentration at half of the fitted maximal effect
Procedure, shortened: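 Luminescent ATP read-out (CellTiter-Glo) of metabolically active TC32 cells after 48 h exposure. Concentration-response curves came from 11-point (MIPE, 0.78 nM–46 µM) or 8-point (NPC, 0.59 nM–46 µM) primary titrations; follow-up used 11 points.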

[6] = qHTS of pediatric cancer cell lines to identify multiple opportunities for drug repurposing: Primary screen for NB-EBc1 cells (AID 1347095)
Procedure, shortened: (§1)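 Readout: CellTiter-Glo luminescence, 48 h treatment. Controls DMSO (neutral) and bortezomib 2.3 µM final (positive). Potency and efficacy taken from primary-screen concentration-response curves.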

[7] = qHTS of pediatric cancer cell lines to identify multiple opportunities for drug repurposing: Primary screen for SK-N-SH cells (AID 1347098); further: nearly all actives have a fitted effect of over 65% in size; further: potency means the concentration at half of the fitted maximal effect
Procedure, shortened: (§2)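 Cells (500-1,000/well) rested 5 h, then received compounds for 48 h; metabolically active cells were measured by CellTiter-Glo luminescence. Final concentrations spanned up to 46 µM (MIPE, 11-point) or 0.59 nM-46 µM (NPC, 8-point) in primary screens, 11-point in follow-ups.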

[8] = qHTS of pediatric cancer cell lines to identify multiple opportunities for drug repurposing: Primary screen for NB1643 cells (AID 1347099); further: nearly all actives have a fitted effect of over 50% in size; further: potency means the concentration at half of the fitted maximal effect
Procedure, shortened: as §1

[9] = qHTS of pediatric cancer cell lines to identify multiple opportunities for drug repurposing: Primary screen for Rh18 cells (AID 1347102); further: nearly all actives have a fitted effect of over 65% in size
Procedure, shortened: as §2

[10] = qHTS of pediatric cancer cell lines to identify multiple opportunities for drug repurposing: Primary screen for OHS-50 cells (AID 1347103); further: nearly all actives have a fitted effect of over 40% in size; further: potency means the concentration at half of the fitted maximal effect
Procedure, shortened: as §2

[11] = qHTS of pediatric cancer cell lines to identify multiple opportunities for drug repurposing: Primary screen for DAOY cells (AID 1347090); further: series mostly up to about 46 µM; nearly all actives have a fitted effect of over 55% in size
Procedure, shortened: (§3)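 Cell viability, CellTiter-Glo luminescence; 500-1,000 cells/well, 8- or 11-point titration, 48 h compound exposure at 37 degrees C, 5% CO2. Controls: DMSO neutral, bortezomib 2.3 µM final as positive.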

[12] = qHTS of pediatric cancer cell lines to identify multiple opportunities for drug repurposing: Primary screen for SJ-GBM2 cells (AID 1347091); further: potency means the concentration at half of the fitted maximal effect
Procedure, shortened: as §3

[13] = qHTS of pediatric cancer cell lines to identify multiple opportunities for drug repurposing: Primary screen for A673 cells (AID 1347092); further: nearly all actives have a fitted effect of over 45% in size; further: potency means the concentration at half of the fitted maximal effect
Procedure, shortened: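 Cell viability of A673 measured by CellTiter-Glo ATP luminescence after 48 hours compound exposure. Dilution series spanned 0.78 nM to 46 µM (MIPE, 11-point) or 0.59 nM to 46 µM (NPC, 8-point); bortezomib 2.3 uM positive control.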

[14] = qHTS of pediatric cancer cell lines to identify multiple opportunities for drug repurposing: Primary screen for SK-N-MC cells (AID 1347093); further: potency means the concentration at half of the fitted maximal effect
Procedure, shortened: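 Metabolically active cells were quantified by ATP-dependent luminescence (CellTiter-Glo, 15 min at room temperature) following 48 h treatment. Cells had been plated at 500-1,000 per well and settled for 5 h beforehand.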

[15] = qHTS of pediatric cancer cell lines to identify multiple opportunities for drug repurposing: Primary screen for BT-37 cells (AID 1347094); further: potency means the concentration at half of the fitted maximal effect
Procedure, shortened: as §1

[16] = qHTS of pediatric cancer cell lines to identify multiple opportunities for drug repurposing: Primary screen for U-2 OS cells (AID 1347096); further: nearly all actives have a fitted effect of over 50% in size
Procedure, shortened: as §2

[17] = qHTS of pediatric cancer cell lines to identify multiple opportunities for drug repurposing: Primary screen for Saos-2 cells (AID 1347097); further: nearly all actives have a fitted effect of over 40% in size
Procedure, shortened: as §1

[18] = qHTS of pediatric cancer cell lines to identify multiple opportunities for drug repurposing: Primary screen for LAN-5 cells (AID 1347100); further: potency means the concentration at half of the fitted maximal effect
Procedure, shortened: as §2

[19] = qHTS of pediatric cancer cell lines to identify multiple opportunities for drug repurposing: Primary screen for BT-12 cells (AID 1347101); further: nearly all actives have a fitted effect of over 25% in size; further: potency means the concentration at half of the fitted maximal effect
Procedure, shortened: as §2

[20] = qHTS of pediatric cancer cell lines to identify multiple opportunities for drug repurposing: Primary screen for RD cells (AID 1347104); further: nearly all actives have a fitted effect of over 55% in size; further: potency means the concentration at half of the fitted maximal effect
Procedure, shortened: as §1

Row | SMILES | outcome [1] | outcome [2] | Potency [3] | outcome [4] | Potency [5] | Potency [6] | Potency [7] | Potency [8] | Potency [9] | Potency [10] | Potency [11] | Potency [12] | Potency [13] | Potency [14] | Potency [15] | Potency [16] | Potency [17] | Potency [18] | Potency [19] | Potency [20]
1 | c1cc(CN2CCCCC2)cc(OCCCNc2nc3ccccc3s2)c1 | inactive | inactive | inactive | inactive | inactive | inactive | 24.4 µM (active) | inactive | inactive | 27.6 µM (active) |  |  |  |  |  |  |  |  |  | 
2 | C[N+](C)(C)CCOC(=O)CCC(=O)OCC[N+](C)(C)C | inactive | inactive | inactive | inactive |  | inactive | inactive | inactive | inactive | inactive | inactive | inactive | inactive | inactive | inactive | inactive | inactive | inactive | inactive | inactive
3 | CN1CCN(C2=Nc3ccccc3Oc3ccc(Cl)cc32)CC1 | inactive | inactive | inactive | inactive |  | inactive | inactive | inactive | inactive |  | inactive | inactive | inactive | inactive |  | inactive |  | inactive |  | inactive
4 | CC(=O)OCC1=C(C(=O)O)N2C(=O)[C@@H](NC(=O)Cc3cccs3)[C@H]2SC1 | inactive | inactive | inactive | inactive | inactive | inactive | inactive | inactive |  | inactive |  | inactive | inactive | inactive | inactive | inactive | inactive | inactive | inactive | inactive
5 | CC(=O)[C@@]1(O)CC[C@H]2[C@@H]3CCC4=CC(=O)CC[C@]4(C)[C@H]3CC[C@@]21C | inactive | inactive | inactive | inactive | inactive | inactive | inactive | inactive |  |  |  | inactive | inactive | inactive | inactive | inactive | inactive | inactive |  | inactive
6 | Nc1ncn([C@@H]2O[C@H](CO)[C@@H](O)[C@H]2O)c(=O)n1 | inactive | inactive | inactive | inactive | 11.8 µM (active) |  |  | 7.5 µM (active) |  | 24.6 µM (active) |  |  | 6.68 µM (active) | 21.1 µM (active) | 12.3 µM (active) |  |  |  | 8.71 µM (active) | 8.41 µM (active)
7 | C[C@]12CCC(=O)C=C1CC[C@@H]1[C@@H]2CC[C@@]2(C)[C@H]1CC[C@]2(O)C(=O)CO | inactive | inactive | inactive | inactive |  | inactive | inactive | inactive | inactive |  | inactive | inactive | inactive | inactive | inactive | inactive | inactive | inactive | inactive | inactive
8 | O=c1[nH]c(=O)n([C@H]2C[C@H](O)[C@@H](CO)O2)cc1Br | inactive | inactive | inactive | inactive |  | inactive | inactive | inactive | inactive | inactive | inactive | inactive | inactive | inactive | inactive | inactive | inactive | inactive | inactive | inactive
9 | OCCN1CCN(CC/C=C2/c3ccccc3Sc3ccc(C(F)(F)F)cc32)CC1 | inactive | inactive | inactive | inactive |  | inactive | 13.7 µM (active) |  |  | 24.6 µM (active) | inactive | 21.1 µM (active) |  |  |  |  |  | 23.7 µM (active) |  | 26.6 µM (active)
10 | COCCCC/C(=N\OCCN)c1ccc(C(F)(F)F)cc1 | inactive | inactive | inactive | inactive |  | inactive |  | inactive | inactive |  | inactive | inactive |  |  | inactive | inactive |  | inactive | inactive | 
11 | COc1ccc2c(c1OC)C(=O)O[C@@H]2[C@H]1c2c(cc3c(c2OC)OCO3)CCN1C | inactive | inactive | inactive | inactive |  |  |  | inactive |  | inactive | inactive |  |  |  | inactive | inactive |  |  |  | inactive
12 | Cc1nc2c([nH]1)c(=O)n(C)c(=O)n2Cc1ccco1 | inactive | inactive | inactive | inactive |  | inactive | inactive | inactive |  | inactive | inactive | inactive | inactive |  | inactive | inactive | inactive | inactive | inactive | inactive
13 | C=CCc1ccccc1OCC(O)CNC(C)C (stereo not drawn) | inactive | inactive | inactive | inactive | inactive | inactive | inactive | inactive |  | inactive |  | inactive | inactive | inactive | inactive | inactive | inactive | inactive | inactive | inactive
14 | CC[N+](C)(C)c1cccc(O)c1 | inactive | inactive | inactive | inactive |  | inactive | inactive | inactive | inactive | inactive |  | inactive | inactive | inactive | inactive | inactive | inactive | inactive | inactive | inactive
15 | CO[C@@]1(NC(=O)CSCC#N)C(=O)N2C(C(=O)O)=C(CSc3nnnn3C)CS[C@@H]21 | inactive | inactive | inactive | inactive |  | inactive | inactive | inactive | inactive | inactive |  | inactive | inactive |  | inactive | inactive | inactive | inactive | inactive | inactive
16 | CC(=O)OC(C)C[N+](C)(C)C (stereo not drawn) | inactive | inactive | inactive | inactive |  | inactive | inactive | inactive |  | inactive | inactive | inactive | inactive |  | inactive | inactive | inactive | inactive | inactive | inactive
